Measured values as given in the supplement of paper PMC6555819.

Tested on: VDR:RXRa (NR concentration 270 nM, RXRa partner concentration 90 nM)
Assay: PBM binding z-score (relative to random genomic background probes); higher = stronger binding; sequences stand for … in GC…GCGATTGACAGCGTAGAATGAAGG
Protocol: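 Protein-binding microarray (Agilent 4x180K custom design, double-stranded 60-nt probes: 5' GC cap, 34-nt variable region, 24-nt constant primer region; full probe sequence given). Purified or IVT nuclear receptor:RXRα heterodimers (3:1 NR:RXRα, mostly 270:90 nM) or homodimers were incubated for 1 h in PBS with 2% milk and no ligand, then detected with Alexa488 antibodies. Fluorescence from o1-orientation probes (~5 replicates averaged) was converted to z-scores against 500 random hg19 background probes. Variable regions are seed direct-repeat (DR0–DR5) sites, all their single-nucleotide variants and half-site ablations.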

Going from CTCGAAAGGTCGGTTGTGGTGAGTATACGGATAA to GCTGCTAGGTCGGGTTGGTCAGCTAACGGGTACG, the PBM binding z-score falls from 1.05 to -0.0515.

First: TCATCTAGGTAAACAGGTGAAAGTCCGTAAGTTA
Second: CCTATTAGTTGACCATAAGCGCAACCGAAGCTCG
The PBM binding z-score of the first is lower: 0.914 for the first, 1.05 for the second.

Going from ATATGTAGGTTACTTCCGGGTCATTCAGGCTATG to CGTCCAAGGTCATAGGTGGTCAGTGAAGACAGAT, the PBM binding z-score rises from 3.93 to 4.72.

Compared with ATCTCTAGGTAACAAGTTCAATGAAAGAGAGGAC, CCGAATGGGGCATAAGGTTACCATAAGCCAGCCC is lower in PBM binding z-score: 2.67 for the first, 0.232 for the second.

First: CATTACGGGTCACTGACAGGTTATAGCATTTGGA
Second: GGACCGAGGGCAAGTTGATAGCAGAGTTTGATGG
The PBM binding z-score of the first is higher: 4 for the first, 0.844 for the second.

First: GGAACAAGGGCAAAGTTGATAGCATCTGTCGACG
Second: CCTAGCAGTCCAGGGTCACTCAAGCATTTCGCTT
The PBM binding z-score of the first is lower: 0.828 for the first, 2.69 for the second.

Compared with CCTTACGGGTCACGACGTTATAGCACGACGAGCG, GCCGCTAGGTCAGGTTGGTCAGCTAACGGGTACG is lower in PBM binding z-score: 3.73 for the first, 0.54 for the second.

First: CGAACTAGGTCAGAACAGGACGGTGAAGGATGAT
Second: TCATAGAGGTAATACAGGTGAAAGTCGGCATCTA
The PBM binding z-score of the first is lower: 0.0677 for the first, 1.07 for the second.

First: AGTCAAAGTTCCTCTAGGTAACGTAAGATATGCT
Second: TGAATGAGGTTAAAGATCATGGAACGTGGCGTCG
The PBM binding z-score of the first is lower: 0.145 for the first, 2.05 for the second.

First: GCTTGTAGATGAAGGTTAAGAAAGACTAAGCTAA
Second: GCTGCTAGCTCAGGTTGGTCAGCTAACGGGTACG
The PBM binding z-score of the first is higher: -0.396 for the first, -0.71 for the second.

First: TCTTGTAGATCAAAGGTTACGAAAGCCGAAGCCT
Second: TTACCAAGGTGTGCTGAGGTCGTTGATCCAACTC
The PBM binding z-score of the first is lower: 1.6 for the first, 2.39 for the second.

Compared with TTACCAAGGTGAGCTGAGGTCTTTGATCCAACTC, CGTCCATGGTCAGAGAGGTCAGTGAATGCCGAGT is higher in PBM binding z-score: 0.497 for the first, 4.63 for the second.

Going from ACTATTAGTTGCGACGAGGGCAACCGATAGGTTG to CAAACTAGGTCAAGGTCAGAGTCGGTTTGTGCCA, the PBM binding z-score rises from 0.0281 to 3.93.

First: GGAACGCGGGCATTCGAGTTGATAGCATGGCGAT
Second: ATATGTAGGTTACATCCGCGTCATTCAGGCTATG
The PBM binding z-score of the first is lower: -0.234 for the first, 0.515 for the second.

Compared with AGAATGAGGATAAGATCAGGGAAACAGAATACAT, TCTCGCAGGACACGAAGGTCAGAGCTTTCCAGAG is higher in PBM binding z-score: -0.0497 for the first, 1.57 for the second.

First: CTACCAAGGTGAACAAGGTCGTTGCTTACTATTC
Second: CCTGCTACGTCAATGGTCAGCTAAAGCAGCTCGC
The PBM binding z-score of the first is higher: 6.16 for the first, -0.379 for the second.

First: CGTCCAAGGTCAGAGAGGTCAGTAAATGCCGAGT
Second: CCTGCTAGGTCAATGGTCCGCTAAAGCAGCTCGC
The PBM binding z-score of the first is higher: 7.22 for the first, 0.759 for the second.

Compared with CGAACTAGGTCATCCAGGACAGTTAATACATTGA, ACTATTAGCTGACTTAGGGCAACCGATACGACGC is lower in PBM binding z-score: 4.42 for the first, -0.114 for the second.

First: CCTACTGGGCCAAAAAGGACATTGATGCCGATAA
Second: ACTATCAGTTGACTTAGGGCAACCGATACGACGC
The PBM binding z-score of the first is lower: 0.106 for the first, 0.408 for the second.

Going from TCATATAGGTAAAACAGGTGAAAGTCGGCATCTA to CGTCCAAGATCAGAGAGGTCAGTGAATGCCGAGT, the PBM binding z-score rises from 1.17 to 3.82.
